Active and inactive are the calls of the source.
Key:
[1] = compounds binding Alexa647 anti-His antibody – biochemical, small-molecule microarray, 635 nm fluorescence, artefact control for SMM control protein annotation, primary screen (AID 1128); details: higher = more signal;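 also: score merges feature fluorescence with signal-to-noise for each printed compound spot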
[2] = system: Human papillomavirus type 1a E7 protein (residues 1-88); assay: HPV1a E7 small-molecule binders, primary screen, biochemical, small-molecule microarray, residues 1-88, 635 nm (AID 1129); details: small-molecule microarray binding, fluorescence 635 nm; higher = more signal
[3] = target: Focal adhesion kinase 1 (Homo sapiens) (UniProt Q05397); assay: PTK2 protein binding on printed compound slides – biochemical, small-molecule microarray, 635/667 nm fluorescence, BSA, DTT, primary screen (AID 1130); details: 635 nm fluorescence, higher = more signal;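 also: composite of spot emission at 667 nm and signal to noise over triplicate slides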
Chain of Focal adhesion kinase 1 (Homo sapiens) (Q05397 whole entry, looked up): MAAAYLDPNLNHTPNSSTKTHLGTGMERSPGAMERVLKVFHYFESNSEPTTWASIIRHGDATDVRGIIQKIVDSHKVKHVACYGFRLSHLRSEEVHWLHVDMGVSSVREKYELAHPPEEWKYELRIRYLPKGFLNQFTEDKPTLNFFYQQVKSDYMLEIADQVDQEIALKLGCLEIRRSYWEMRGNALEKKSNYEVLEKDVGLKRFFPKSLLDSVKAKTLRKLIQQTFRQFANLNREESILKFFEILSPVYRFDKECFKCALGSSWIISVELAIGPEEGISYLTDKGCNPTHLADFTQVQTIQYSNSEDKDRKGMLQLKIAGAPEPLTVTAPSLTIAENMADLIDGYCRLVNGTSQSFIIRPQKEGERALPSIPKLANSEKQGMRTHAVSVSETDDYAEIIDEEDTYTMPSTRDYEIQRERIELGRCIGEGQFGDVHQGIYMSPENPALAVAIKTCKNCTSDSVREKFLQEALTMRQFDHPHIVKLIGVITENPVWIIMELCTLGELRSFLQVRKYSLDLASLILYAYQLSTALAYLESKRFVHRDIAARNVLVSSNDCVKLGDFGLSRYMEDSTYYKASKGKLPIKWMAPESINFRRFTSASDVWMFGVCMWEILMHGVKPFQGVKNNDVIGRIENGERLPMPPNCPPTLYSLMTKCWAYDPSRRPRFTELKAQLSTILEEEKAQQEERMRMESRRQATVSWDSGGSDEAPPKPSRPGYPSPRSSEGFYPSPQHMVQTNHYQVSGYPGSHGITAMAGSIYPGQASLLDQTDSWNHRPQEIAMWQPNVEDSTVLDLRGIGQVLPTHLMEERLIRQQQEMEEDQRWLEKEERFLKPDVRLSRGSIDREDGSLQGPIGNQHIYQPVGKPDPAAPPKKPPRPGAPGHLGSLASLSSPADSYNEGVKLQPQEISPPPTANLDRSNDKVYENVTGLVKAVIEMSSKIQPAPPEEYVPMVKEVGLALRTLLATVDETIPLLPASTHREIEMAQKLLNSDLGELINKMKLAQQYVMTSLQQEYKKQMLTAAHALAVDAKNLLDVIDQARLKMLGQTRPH

[4] = system: Fibrinogen (Alexa647-labelled); assay: Alexa647-fibrinogen binding to printed small molecules – biochemical, small-molecule microarray, 635/667 nm fluorescence, artefact control for SMM control-protein annotation, profiling panel (AID 1131); details: fibrinogen-A647 binding fluorescence, higher = more signal;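 also: z-score merges 667 nm fluorescence with per-spot signal-to-noise over triplicate slides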
[5] = target: Follistatin (Homo sapiens) (UniProt P19883); assay: FST protein binding to printed compounds – biochemical, small-molecule microarray, 635/667 nm fluorescence, primary screen (AID 1132); details: 635 nm fluorescence, higher = more signal
Chain of Follistatin (Homo sapiens) (P19883 whole entry, looked up): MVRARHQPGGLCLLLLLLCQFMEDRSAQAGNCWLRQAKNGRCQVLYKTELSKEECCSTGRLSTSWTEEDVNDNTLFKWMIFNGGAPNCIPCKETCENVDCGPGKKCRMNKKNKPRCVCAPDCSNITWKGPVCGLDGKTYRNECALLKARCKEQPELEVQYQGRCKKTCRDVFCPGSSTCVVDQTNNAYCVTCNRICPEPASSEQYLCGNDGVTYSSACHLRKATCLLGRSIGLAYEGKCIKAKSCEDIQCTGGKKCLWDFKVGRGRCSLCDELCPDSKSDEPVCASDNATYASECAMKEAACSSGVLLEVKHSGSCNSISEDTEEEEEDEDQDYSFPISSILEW

[6] = target: Fibroblast growth factor 2 (Homo sapiens) (UniProt P09038); assay: basic fibroblast growth factor binding to printed compounds – biochemical, small-molecule microarray, 635/667 nm fluorescence, primary screen (AID 1133); details: FGF2, fluorescence 635/667, higher = more signal
Chain of Fibroblast growth factor 2 (Homo sapiens) (P09038 whole entry, looked up): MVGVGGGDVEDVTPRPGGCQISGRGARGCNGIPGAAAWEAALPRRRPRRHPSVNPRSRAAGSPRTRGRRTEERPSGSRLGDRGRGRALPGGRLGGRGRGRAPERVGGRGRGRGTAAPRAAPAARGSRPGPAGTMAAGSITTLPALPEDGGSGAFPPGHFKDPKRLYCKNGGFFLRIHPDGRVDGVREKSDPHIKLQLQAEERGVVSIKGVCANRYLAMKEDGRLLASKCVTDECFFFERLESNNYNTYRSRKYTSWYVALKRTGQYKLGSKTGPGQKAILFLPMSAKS

[7] = JC-1 mitochondrial potential readout, lung cancer cells – cell-based, A549, JC-1 fluorescence, basal, 24 h, 100 nL, profiling panel (AID 1138); details: higher = more signal;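 also: A549 lung adenocarcinoma cells under basal conditions with no added stimulus; test concentration not given here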
Lefty1 = Lefty1 protein binding to printed compounds – biochemical, small-molecule microarray, 635/667 nm fluorescence, primary screen (AID 1139); details: fluorescence 635/667, higher = more signal
[8] = system: wheat germ agglutinin (Triticum aestivum), Alexa647-labelled; assay: Alexa647-WGA lectin binding to printed small molecules – biochemical, small-molecule microarray, 635/667 nm fluorescence, artefact control for SMM control-protein annotation, profiling panel (AID 1140); details: WGA-A647 binding, 635 nm fluorescence, higher = more signal;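 also: score merges 667 nm feature emission with signal to noise over triplicate slides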
[9] = target: Luciferin 4-monooxygenase (Photinus pyralis) (UniProt P08659); assay: inhibition of purified Photinus pyralis luciferase – biochemical, luminescence, purified enzyme, 2006 set, primary screen (AID 1141); details: purified firefly luciferase, SteadyGlo luminescence, 30 min; higher = more signal, called active from +8 up or from −8 down;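 also: cell-free assay with purified firefly luciferase at 100 ng per well in PBS; test concentration not given here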
Chain of Luciferin 4-monooxygenase (Photinus pyralis) (P08659 whole entry, looked up): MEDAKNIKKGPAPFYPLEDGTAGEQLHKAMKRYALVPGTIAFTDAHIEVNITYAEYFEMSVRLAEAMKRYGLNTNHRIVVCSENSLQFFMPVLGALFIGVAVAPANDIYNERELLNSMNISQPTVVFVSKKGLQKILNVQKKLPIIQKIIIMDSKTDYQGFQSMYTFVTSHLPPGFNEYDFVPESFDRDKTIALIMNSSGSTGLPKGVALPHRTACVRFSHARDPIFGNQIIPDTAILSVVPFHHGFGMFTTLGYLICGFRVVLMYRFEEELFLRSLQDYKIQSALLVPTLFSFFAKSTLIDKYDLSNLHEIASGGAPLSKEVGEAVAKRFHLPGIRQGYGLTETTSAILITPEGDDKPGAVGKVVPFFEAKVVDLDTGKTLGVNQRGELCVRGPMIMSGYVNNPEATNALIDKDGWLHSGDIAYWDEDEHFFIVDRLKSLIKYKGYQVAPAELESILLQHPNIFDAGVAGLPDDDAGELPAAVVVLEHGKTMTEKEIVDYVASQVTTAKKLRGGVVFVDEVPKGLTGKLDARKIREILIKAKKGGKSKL

Compound	composite z-score [1]	composite z-score [2]	composite z-score [3]	composite z-score [4]	composite z-score [5]	composite z-score [6]	z-score [7]	composite z-score (Lefty1)	composite z-score [8]	z-score [9]
O=C1O[C@@H](c2ccccc2)[C@@H](c2ccccc2)N2[C@@H](c3ccccc3OCCO)[C@]3(C(=O)Nc4ccc(C#CC5(O)CCCCCC5)cc43)[C@@H](C(=O)Nc3nc4ccccc4s3)[C@H]12	1.22	1.21	0.237	0.991	1.25	1.02	-1.98	0.744	0.847	-0.84 (inactive)
N[C@@H](Cc1ccccc1)Cn1cc(-c2ccccc2)nn1	-0.0727	0.184	-0.0983	0.274	0.219	-0.311	0.805	-0.155	0.441	-1.32 (inactive)
COCCOC(=O)N1C(=O)[C@@]2(c3cc(C#CCC(C(=O)OC)C(=O)OC)ccc31)[C@H](c1ccccc1OCCO)N1[C@H](c3ccccc3)[C@H](c3ccccc3)OC(=O)[C@H]1[C@@H]2C(=O)N1CCc2cc(OC)c(OC)cc2C1	0.89	1.19	1.33	0.938	1.41	1.49	-0.978	1.47	0.784	-0.882 (inactive)
COC(=O)c1ccc(C(O)C2C=CC3C(=O)N(C)C(=O)C3N2NC(=O)OC(C)(C)C)o1 (stereo not given)	0.882	1.06	0.329	0.63	0.419	0.624	-0.414	0.0239	0.436	-0.965 (inactive)
N#Cc1ccc(NN2C(C(O)c3cccs3)C=CC3C(=O)N(c4ccccc4)C(=O)C32)cc1 (stereo not given)	-0.272	0.685	0.421	0.71	0.556	-0.216	0.989	-0.257	0.578	-0.589 (inactive)
O=C(CCN1CCOCC1)c1cccc(O)c1	1.52	0.854	0.531	0.884	1.35	1.55	0.574	1.41	1.07	0.618 (inactive)
[N-]=[N+]=NCc1ccccc1C[C@]1(C(=O)NCC(O)CO)N=C(c2ccc(OCCCO)cc2)O[C@H]1c1ccccc1N=[N+]=[N-] (stereo not given in full)	2.99	1.12	1.66	0.188	-0.181	-0.189	1.63	-0.923	0.541	-6.49 (inactive)
COC(=O)c1ccc(C(O)C2C=CC3C(=O)N(c4ccccc4)C(=O)C3N2Nc2ccc(C#N)cc2)o1 (stereo not given)	0.355	0.889	0.303	1	0.62	0.275	0.385	-0.0841	0.475	-1.32 (inactive)
COCCCNC(=O)[C@@]1(CCC(=O)OC(C)(C)C)N=C(c2ccc(OCCCO)cc2)O[C@H]1c1ccccc1CN=[N+]=[N-]	3.15	1.04	1.02	1.01	1.39	1.28	-0.49	-0.34	1.2	-1.05 (inactive)
COc1ccc(C#Cc2ccc3c(c2)[C@]2(C(=O)N3)[C@H](c3ccc(O)cc3)N3[C@H](c4ccccc4)[C@H](c4ccccc4)OC(=O)[C@H]3[C@@H]2C(=O)NC[C@H](O)c2ccccc2)cc1	1.35	1.21	0.32	0.556	1.03	0.487	-1.26	0.751	1.01	-0.835 (inactive)
CC(C)NC(=O)[C@@H]1c2ccccc2C(=O)N(Cc2ccccc2Cl)[C@H]1c1ccc(CO)cc1	3.06	0.247	-0.313	-0.629	-0.555	-0.222	2.55	-0.221	0.842	-1.08 (inactive)
O=C1C[C@]2(c3ccc([N+](=O)[O-])cc3)C(=O)N(CC(F)(F)F)c3cc(CO)ccc3[C@H]2N1CC12CC3CC(CC(C3)C1)C2	-0.239	-0.369	0.0419	-1.16	0.77	0.0808	0.297	0.551	0.122	1.09 (inactive)
CC(C)CNC(=O)[C@@]1(c2ccc([N+](=O)[O-])cc2)CC(=O)N(CC23CC4CC(CC(C4)C2)C3)[C@@H]1c1ccc(CO)cc1I	1.33	1.14	0.775	0.635	1.39	1.31	1.12	1.12	0.352	-0.447 (inactive)
CC1=C2[C@@H](CCc3ccccc3)OB(O)C[C@@H]2n2c(=O)n(-c3ccccc3)c(=O)n2C1	0.324	0.479	0.233	0.923	0.794	0.618	0.235	0.897	0.0099	-0.85 (inactive)
CCCCCN1CC=CC23O[C@@H]4/C=C\CCCOC(=O)C4[C@H]2C(=O)N(CCCCCCO)[C@@H]3C1=O (stereo not given in full)	0.599	0.906	0.929	-2.05	-0.679	-0.964	1.05	0.0393	1.14	-3.28 (inactive)
COC(=O)c1ccc(OC)c(/C=C\CC(OC(C)=O)c2ccccc2)c1 (stereo not given)	0.838	0.255	-0.0638	0.775	0.946	0.933	-0.363	0.741	1.11	-0.454 (inactive)

Compound	composite z-score [1]	composite z-score [2]	composite z-score [3]	composite z-score [4]	composite z-score [5]	composite z-score [6]	z-score [7]	composite z-score (Lefty1)	composite z-score [8]	z-score [9]
O=C1N(CCS(=O)(=O)c2ccccc2)c2ccccc2C[C@@]12COC(c1ccc(OCCCO)cc1)=N2	2.83	1.25	1.16	0.962	1.28	0.87	-0.0718	0.222	0.611	-1.63 (inactive)
CCOC(=O)C1=CCC(C(C)(C)C)N(S(=O)(=O)c2ccc(C)cc2)C1 (stereo not given)	0.992	1.26	0.225	1.01	1.29	1.39	0.363	1	0.722	0.916 (inactive)
C=CCNC(=O)[C@@H]1[C@H]2C(=O)O[C@H](c3ccccc3)[C@H](c3ccccc3)N2[C@H](c2ccc(O)cc2)[C@@]12C(=O)N(C(=O)OCCOC)c1ccccc12	1.92	1.21	0.419	0.945	0.714	-0.145	-0.595	0.522	0.795	-0.355 (inactive)
CC(C)C(=C=CC[C@H](O)c1cccc(OCCO)c1)C[C@H](O)COCc1ccccc1	0.366	0.165	0.107	0.637	0.235	0.562	-0.241	0.554	-0.0699	0.209 (inactive)
O=C1N(CCS(=O)(=O)c2ccccc2)Cc2ccccc2[C@H]2OC(c3ccc(OCCCO)cc3)=N[C@@]12CCS(=O)(=O)c1ccccc1	2.44	1.21	0.772	0.561	1.33	1.31	-1.15	-0.0425	1.09	-1.7 (inactive)
O=C1OCCC=C[C@H]2OC34C=CCN(c5ccc6ccccc6c5)C(=O)[C@H]3N(CCCCCO)C(=O)[C@@H]4C12 (stereo not given in full)	0.565	0.312	0.602	0.737	-0.626	-0.329	2.3	-0.332	1.28	-1.1 (inactive)
CCCCC=C[C@@H](NC(=O)c1ccco1)c1ccccc1	0.34	-1.19	-0.0668	1.01	0.487	0.133	-0.881	-0.337	0.653	2.18 (inactive)
CCOC(=O)C[C@H]1[C@H](OC(=O)c2ccc(-c3ccccc3)cc2)[C@@H](NC(=O)c2ccc(-c3ccccc3)cc2)c2cc(OCCCO)ccc2N1C(=O)Cc1ccc(OC)cc1	0.296	0.226	0.315	0.656	0.13	-0.167	0.322	-0.245	-0.0591	0.735 (inactive)
O=C1C=CC(=O)[C@@H]2CC(COc3ccccc3)=C3[C@@H](CCc4ccccc4)OB(O)C[C@@H]3[C@H]12	0.346	0.273	-0.0461	-0.0249	1.08	0.45	-1.59	0.411	-0.158	-3.18 (inactive)
C=CC(=C)C1=CCO[C@@H]1[C@H]1CCCN1S(=O)(=O)c1ccccc1[N+](=O)[O-]	0.2	0.25	-0.318	0.802	0.976	0.174	-0.295	0.767	0.241	0.0352 (inactive)
COc1ccc(CCN2C(=O)[C@@]3(Cc4ccccc42)c2ccccc2C(=O)N(Cc2ccccc2Cl)[C@H]3c2ccc(CO)cc2)cc1	-1.74	-1.3	-0.657	-0.953	-1.1	-0.157	-0.599	-1.17	-0.0043	-0.822 (inactive)
COc1ccc([Si](C)(C)[C@@H]2[C@@H](CC(=O)N(CCO)Cc3ccccc3)O[C@]3(C(=O)N(C)c4ccccc43)[C@H]2C)cc1	1.93	1.17	0.495	0.958	1.44	1.4	0.194	1.45	1.17	0.0071 (inactive)
CC(C)(C)N1CC=CC23O[C@@H]4C=CCOC(=O)[C@@H]4[C@H]2C(=O)N(CCCCCO)[C@@H]3C1=O (stereo not given in full)	3.57	-1.45	-0.758	-2.1	-0.889	-0.326	-0.879	-1.17	-1.31	0.107 (inactive)
CC(=CC1CCCCC1)[C@@H](NC(=O)c1ccc(C(F)(F)F)cc1)c1ccc(-c2ccccc2)cc1	-0.453	-0.753	-0.708	-0.134	-0.136	-0.58	-0.269	-0.795	0.165	1.25 (inactive)
COC(=O)C[C@H]1O[C@]2(C(=O)N(Cc3ccccc3)c3ccc(NC(C)=O)cc32)[C@@H](C)[C@@H]1[Si](C)(C)c1ccc(OC)cc1	0.242	0.822	-0.0722	0.483	0.528	0.52	-0.922	0.68	0.657	0.531 (inactive)

Reference: PubChem BioAssay
